Measurements reported in PubChem BioAssay AID1159580 (chemical genetic matrix, 2015).
Values joined by “and” are separate entries in the source; they are usually repeats but may differ in a detail not shown here. Equal entries are not always repeated. Screen size: about 5,500 compounds; about 2,000 (36%) were called active. Roughly 18% stayed inconclusive and do not appear here. No stated cut-off is given here; in the data, active means normalized growth mostly below about 0.91 (no sharp cut-off); inconclusive means no clear call, values can overlap the other calls; inactive means mostly above about 0.92. The list shows a part of the results.

Experiment: chemical genetic growth profiling, strain panel (AID 1159580);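 further: tested at 20 µM; growth read once vehicle control cultures reached saturation at 30 °C; 1 = growth at the plate median or of vehicle wells; lower values mean less growth of the strain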
Details: S. cerevisiae deletion strains, growth OD

Measured: normalized growth

O=C(O)C1CC([C@@H]2CCCCN2)CN2CCCCC12 (some centres not stated)
inactive: locus YAL021C, strain ccr4, active compounds read low 1.02 | locus YAL026C, strain drs2, active compounds read low 0.967 | locus YAL030W, strain snc1, active compounds read low 0.972 | locus YBL061C, strain skt5, active compounds read low 0.985 | locus YBR009C, strain hhf1, active compounds read low 0.924 | locus YBR021W, strain FUR4, active compounds read low 1.08 | locus YBR023C, strain chs3, active compounds read low 1.01 | locus YBR171W, strain sec66, active compounds read low 0.974 | locus YBR229C, strain ROT2, active compounds read low 1.01 | locus YBR231C, strain swc5, active compounds read low 0.981 | locus YBR279W, strain paf1, active compounds read low 0.995 | locus YCL011C, strain gbp2, active compounds read low 0.953 | locus YCL016C, strain dcc1, active compounds read low 0.989 | locus YCL029C, strain bik1, active compounds read low 0.969 | locus YCL061C, strain MRC1, active compounds read low 0.983 | locus YCL069W, strain vba3, active compounds read low 0.969 | locus YCR088W, strain abp1, active compounds read low 0.987 | locus YDL005C, strain med2, active compounds read low 0.972 | locus YDL035C, strain GPR1, active compounds read low 1.01 | locus YDL040C, strain nat1, active compounds read low 0.981 | locus YDL074C, strain BRE1, active compounds read low 1.04 | locus YDL101C, strain DUN1, active compounds read low 1.03 | locus YDL134C, strain PPH21, active compounds read low 1.1 | locus YDL185W, strain tfp1, active compounds read low 0.968 | locus YDL192W, strain arf1, active compounds read low 0.967 | locus YDR001C, strain nth1, active compounds read low 0.97 | locus YDR069C, strain doa4, active compounds read low 0.97 | locus YDR101C, strain arx1, active compounds read low 0.984 | locus YDR137W, strain rgp1, active compounds read low 0.978 | locus YDR159W, strain sac3, active compounds read low 0.958 | locus YDR162C, strain NBP2, active compounds read low 1.08 | locus YDR195W, strain ref2 0.924 | locus YDR297W, strain sur2, active compounds read low 0.984 | locus YDR318W, strain mcm21, active compounds read low 0.98 | locus YDR334W, strain swr1, active compounds read low 0.963 | locus YDR335W, strain msn5, active compounds read low 0.983 | locus YDR388W, active compounds read low 0.986 | locus YDR392W, strain spt3, active compounds read low 0.902 | locus YDR502C, strain sam2, active compounds read low 0.993 | locus YEL003W, strain gim4, active compounds read low 0.98 | locus YEL037C, strain rad23, active compounds read low 0.987 | locus YEL061C, strain CIN8 (second series), active compounds read low 0.97 | locus YEL061C, strain CIN8, active compounds read low 1.01 | locus YER015W, strain faa2, active compounds read low 0.997 | locus YER016W, strain bim1, active compounds read low 0.993 | locus YER110C, active compounds read low 0.992 | locus YER111C, strain swi4, active compounds read low 0.965 | locus YER155C, strain BEM2 (second series), active compounds read low 0.968 | locus YER155C, strain BEM2, active compounds read low 1.01 | locus YER167W, strain BCK2, active compounds read low 1.02 | locus YFR010W, strain ubp6, active compounds read low 0.969 | locus YGL078C, strain dbp3, active compounds read low 0.993 | locus YGL086W, strain mad1, active compounds read low 1.03 | locus YGL167C, strain pmr1, active compounds read low 0.957 | locus YGL173C, strain kem1, active compounds read low 0.979 | locus YGL227W, strain vid30, active compounds read low 0.959 | locus YGL240W, strain doc1, active compounds read low 0.959 | locus YGL248W, strain PDE1, active compounds read low 1.04 | locus YGL253W, strain hxk2, active compounds read low 0.999 | locus YGR078C, strain PAC10, active compounds read low 1.06 | locus YGR135W, strain pre9, active compounds read low 0.979 | locus YGR229C, strain SMI1, active compounds read low 1.08 | locus YGR252W, strain gcn5, active compounds read low 1.05 | locus YHR013C, strain ard1, active compounds read low 0.93 | locus YHR027C, strain rpn1, active compounds read low 0.971 | locus YHR030C, strain SLT2, active compounds read low 0.997 and 0.989 | locus YHR079C, strain IRE1 (second series), active compounds read low 0.998 | locus YHR079C, strain IRE1, active compounds read low 0.998 | locus YHR094C, strain hxt1, active compounds read low 0.978 | locus YHR129C, strain ARP1, active compounds read low 1.01 | locus YHR142W, strain chs7, active compounds read low 1.01 | locus YHR200W, strain rpn10, active compounds read low 0.968 | locus YIL066C, strain RNR3, active compounds read low 1.05 | locus YIL073C, strain SPO22, active compounds read low 0.984 | locus YIL125W, strain kgd1, active compounds read low 0.993 | locus YIR030C, strain dcg1, active compounds read low 0.985 | locus YJL092W, strain hpr5, active compounds read low 0.976 | locus YJL095W, strain BCK1 (second series), active compounds read low 1 | locus YJL095W, strain BCK1, active compounds read low 1.08 and 1.04 | locus YJL115W, strain asf1, active compounds read low 0.978 | locus YJL129C, strain trk1, active compounds read low 0.973 | locus YJL134W, strain LCB3, active compounds read low 1 | locus YJL154C, strain vps35, active compounds read low 0.986 | locus YJL164C, strain tpk1, active compounds read low 0.997 | locus YJL166W, strain qcr8, active compounds read low 0.995 | locus YJL168C, strain set2, active compounds read low 0.986 | locus YJL187C, strain SWE1 (second series), active compounds read low 1.04 | locus YJL187C, strain SWE1, active compounds read low 0.976 | locus YJR043C, strain POL32, active compounds read low 1.04 | locus YJR066W, strain TOR1, active compounds read low 0.941 | locus YJR075W, strain HOC1, active compounds read low 1.03 | locus YKL009W, strain mrt4, active compounds read low 0.968 | locus YKL068W, active compounds read low 0.99 | locus YKL085W, strain MDH1 (second series), active compounds read low 1.01 | locus YKL085W, strain MDH1, active compounds read low 1.01 | locus YKL160W, strain elf1, active compounds read low 1.01 | locus YKR001C, strain vps1, active compounds read low 1.02 | locus YKR026C, strain gcn3, active compounds read low 0.973 | locus YKR091W, strain srl3, active compounds read low 0.956 | locus YLL001W, strain dnm1, active compounds read low 1.01 | locus YLL026W, active compounds read low 0.999 | locus YLL041C, strain sdh2, active compounds read low 0.997 | locus YLR027C, strain aat2, active compounds read low 0.972 | locus YLR039C, strain RIC1, active compounds read low 1.01 | locus YLR058C, strain SHM2, active compounds read low 1.02 | locus YLR102C, strain apc9, active compounds read low 0.998 | locus YLR113W, strain HOG1, active compounds read low 1.02 | locus YLR221C, strain rsa3, active compounds read low 0.993 | locus YLR258W, strain gsy2, active compounds read low 0.982 | locus YLR262C, strain YPT6 (second series), active compounds read low 0.978 | locus YLR262C, strain YPT6, active compounds read low 1.04 | locus YLR268W, strain sec22, active compounds read low 1.02 | locus YLR320W, strain mms22, active compounds read low 0.984 | locus YLR330W, strain CHS5, active compounds read low 1 | locus YLR342W, strain FKS1 (second series), active compounds read low 1.07 | locus YLR342W, strain FKS1, active compounds read low 0.958 | locus YLR357W, strain rsc2, active compounds read low 0.963 | locus YLR370C, strain arc18, active compounds read low 0.957 | locus YLR371W, strain rom2, active compounds read low 0.945 | locus YLR384C, strain iki3, active compounds read low 0.988 | locus YLR418C, strain cdc73, active compounds read low 1.01 | locus YML016C, strain PPZ1, active compounds read low 1.02 | locus YML032C, strain rad52, active compounds read low 0.986 | locus YML120C, strain ndi1, active compounds read low 0.991 | locus YML124C, strain tub3, active compounds read low 0.978 | locus YMR058W, strain fet3, active compounds read low 0.968 | locus YMR078C, strain ctf18, active compounds read low 0.963 | locus YMR125W, strain sto1, active compounds read low 0.917 | locus YMR129W, active compounds read low 0.96 | locus YMR205C, strain PFK2, active compounds read low 0.931 | locus YMR223W, strain ubp8, active compounds read low 0.981 | locus YMR231W, strain pep5, active compounds read low 0.967 | locus YMR307W, strain GAS1, active compounds read low 1.13 | locus YNL067W, strain RPL9B, active compounds read low 1.05 | locus YNL071W, strain lat1, active compounds read low 0.987 | locus YNL153C, strain GIM3, active compounds read low 1.07 | locus YNL183C, strain NPR1, active compounds read low 0.97 | locus YNL209W, strain ssb2, active compounds read low 0.965 | locus YNL233W, strain BNI4, active compounds read low 1.06 | locus YNL248C, strain rpa49, active compounds read low 1.01 | locus YNL250W, strain rad50, active compounds read low 0.983 | locus YNL271C, strain bni1, active compounds read low 0.968 | locus YNL298W, strain CLA4, active compounds read low 0.972 | locus YNL307C, strain MCK1, active compounds read low 0.999 | locus YNL322C, strain KRE1 (second series), active compounds read low 0.971 | locus YNL322C, strain KRE1, active compounds read low 1.01 | locus YNR049C, strain mso1, active compounds read low 0.978 | locus YNR052C, strain pop2, active compounds read low 0.975 | locus YOL006C, strain TOP1, active compounds read low 1.08 | locus YOL012C, strain htz1 0.943 | locus YOL147C, strain pex11, active compounds read low 0.995 | locus YOR001W, strain rrp6, active compounds read low 1.03 | locus YOR061W, strain CKA2, active compounds read low 1.01 | locus YOR069W, strain VPS5, active compounds read low 1 | locus YOR070C, strain gyp1, active compounds read low 0.999 | locus YOR080W, strain dia2, active compounds read low 0.973 | locus YOR083W, strain WHI5, active compounds read low 1.02 | locus YOR106W, strain vam3, active compounds read low 1 | locus YOR136W, strain idh2, active compounds read low 1.01 | locus YOR144C, strain elg1, active compounds read low 0.996 | locus YOR184W, strain ser1, active compounds read low 1.01 | locus YOR231W, strain MKK1, active compounds read low 0.98 | locus YOR265W, strain rbl2, active compounds read low 0.946 | locus YOR270C, strain vph1, active compounds read low 0.989 | locus YOR290C, strain snf2, active compounds read low 0.917 | locus YOR316C, strain cot1, active compounds read low 0.971 | locus YPL051W, strain arl3, active compounds read low 1.01 | locus YPL055C, strain LGE1, active compounds read low 1.06 | locus YPL078C, strain atp4, active compounds read low 0.988 | locus YPL106C, strain sse1, active compounds read low 0.959 | locus YPL240C, strain hsp82, active compounds read low 0.977 | locus YPL256C, strain CLN2, active compounds read low 1.01 | locus YPR119W, strain clb2, active compounds read low 0.987 | locus YPR141C, strain kar3, active compounds read low 0.983 | locus YPR163C, strain tif3, active compounds read low 0.989 | locus YPR167C, strain met16, active compounds read low 0.975 | strain wtn01, active compounds read low 0.989
